# Assay results from PubChem BioAssay.
# Several values for one entry are separate records, joined by “and”; a condition that tells them apart may be missing. Equal values may be shown once. Inconclusive results are not listed. Where a structure was tested more than once in an assay, its records may differ in their call. Activity calls are given as the source filed them. Unless noted, no stated cut-off is given here; in the data, active means inhibition above about 80%; inactive means the rest.
# Columns and labels:
# [1] = target: 6-phosphogluconate dehydrogenase, decarboxylating (Homo sapiens) (UniProt P52209); assay: inhibition of human phosphogluconate dehydrogenase – biochemical, recombinant enzyme, NADPH absorbance, primary screen (AID 1159550;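 active means at least 20% inhibition of 6-phosphogluconate dehydrogenase activity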); conditions: recombinant 6PGD, NADPH absorbance 341 nm; at 10 µM; stronger effect = higher value
# [2] = viability loss in pontine glioma line – cell-based, SU-DIPG-XIII, MIPE4.0, CellTiter-Glo, qHTS, dose response (AID 1347061; cut-off not given, nearly all actives have AC50 up to about 37 µM;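 further: cells exposed to compound for 48 hours before readout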); conditions: CellTiter-Glo ATP luminescence
# [3] = viability loss in pontine glioma line – cell-based, JHH-DIPG-1, MIPE4.0, CellTiter-Glo, qHTS, dose response (AID 1347062; cut-off not given, nearly all actives have AC50 up to about 27 µM;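 on AC50: cells exposed to compound for two days before readout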); conditions: JHH-DIPG-1 viability, CellTiter-Glo ATP luminescence
# [4] = viability loss in pontine glioma line – cell-based, SU-DIPG-IV, MIPE4.0, CellTiter-Glo, qHTS, dose response (AID 1347063; cut-off not given, nearly all actives have AC50 up to about 30 µM;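 further: compound exposure lasted 48 hours before the viability readout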); conditions: CellTiter-Glo ATP luminescence
# [5] = growth inhibition of DIPG cells – cell-based, MIPE4.0 library, CellTiter-Glo luminescence, qHTS (AID 1347066; cut-off not given, nearly all actives have AC50 up to about 30 µM;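 further: cells exposed to compound for 48 hours before readout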); conditions: SU-DIPG-VI viability, CellTiter-Glo ATP luminescence
# [6] = viability loss in pontine glioma line – cell-based, SU-DIPG-XVII, MIPE5.0, CellTiter-Glo, qHTS, dose response (AID 1347060; cut-off not given, nearly all actives have AC50 up to about 26 µM;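 further: cells exposed to compound for 48 hours before viability readout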); conditions: CellTiter-Glo ATP luminescence
# [7] = viability loss in pontine glioma line – cell-based, SU-DIPG-XXV, MIPE5.0, CellTiter-Glo, qHTS, dose response (AID 1347065; cut-off not given, nearly all actives have AC50 up to about 26 µM;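 further: cells exposed to compound for 48 hours before ATP readout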); conditions: CellTiter-Glo ATP luminescence
# [8] = JHH-DIPG-1 glioma cell viability, MIPE5.0 library, CellTiter-Glo luminescence, qHTS (AID 1347067; cut-off not given, nearly all actives have AC50 up to about 26 µM;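 further: cells exposed to compound for 48 hours before readout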); conditions: JHH-DIPG-1 glioma viability, CellTiter-Glo ATP luminescence
# [9] = target: NAD(+) hydrolase SARM1 (Homo sapiens) (UniProt Q6SZW1); assay: blocking NAD cleavage by SARM1 SAM-TIR – cell lysate, NAD-Glo luminescence (AID 1508614;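 active means compound whose remaining NAD level is above about 45 nM, limit read from the data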); conditions: SAM-TIR HEK293T lysate NADase, at 1 µM, stronger effect = higher value
# [10] = target: Mitogen-activated protein kinase 7 (Homo sapiens) (UniProt Q13164); assay: Gal4-ERK5 driven luciferase induction – cell-based, HTS, primary screen (AID 1508626;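 active means luciferase signal above three times the same-plate solvent-only control wells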;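 further: luciferase driven by Gal4-ERK5 fusion binding five Gal4 sites before minimal TATA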); conditions: HeLa Gal4-ERK5 transactivation, 18 h, at 5 µM, stronger effect = higher value
# [11] = growth inhibition, single agent or in combination, cell-based, chromothripsis tumors, cisplatin or BGB combos (AID 1671449); conditions: LFS_MB_P medulloblastoma cells;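 further: cells exposed for 96 hours; 0% = vehicle DMSO and 100% = killing by high DMSO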
# [12] = growth inhibition, single agent and combos, cell-based, chromothripsis tumors, cisplatin or BGB combos (AID 1671450); conditions: HDN33 neuroblastoma cells, stronger effect = higher value;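 further: cells exposed to compound for four days; 0% = vehicle DMSO and 100% = cell killing by high DMSO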
# [13] = growth inhibition, single agents and combos, ICB984, cell-based, cisplatin or BGB combos, synergistic combos for chromothripsis tumors (AID 1671451; call rule not given here;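 further: cells exposed for 96 hours before readout; 0% = vehicle DMSO and 100% = killing by high DMSO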); conditions: ICB984 medulloblastoma cells, drug combinations, stronger effect = higher value
# [14] = growth inhibition, single agents and combos, LFS_MB_1R, cell-based, cisplatin or BGB combos, synergistic combos for chromothripsis tumors (AID 1671452); conditions: LFS_MB_1R medulloblastoma cells, stronger effect = higher value;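 further: cells exposed for 96 hours before readout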
# [15] = growth inhibition, single agents and combos, HTB85, cell-based, BGB or cisplatin IC20 combos, synergistic combos for chromothripsis tumors (AID 1671453); conditions: HTB85 osteosarcoma cells, drug combinations, stronger effect = higher value;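 further: cells exposed for 96 hours before readout; 0% = vehicle DMSO and 100% = high DMSO killing control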
# [16] = growth inhibition, single agents and combos, CRL2098, cell-based, BGB or cisplatin IC20 combos, synergistic combos for chromothripsis tumors (AID 1671454); conditions: CRL2098 osteosarcoma cells, drug combinations, stronger effect = higher value;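 further: cells exposed for 96 h before readout; 0% = vehicle DMSO and 100% = killing by high DMSO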
# [17] = growth inhibition, single agents and combos, HD-MB03, cell-based, BGB or cisplatin IC20 combos, synergistic combos for chromothripsis tumors (AID 1671455; in the data active means inhibition above about 83%;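 further: 0% = vehicle DMSO and 100% = high DMSO as cytotoxic control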); conditions: HD-MB03 medulloblastoma cells, stronger effect = higher value
# [18] = growth inhibition, single agents and combos, UWB1.289, cell-based, BGB or cisplatin combos, synergistic combos for chromothripsis tumors (AID 1671456); conditions: UWB1.289 ovarian carcinoma cells, stronger effect = higher value;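 further: cells exposed to compound for four days; 0% = vehicle DMSO and 100% = killing by high DMSO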
# [19] = growth inhibition, single agents and combos, LFS_MB_2R, cell-based, cisplatin combos, synergistic combos for chromothripsis tumors (AID 1671457); conditions: LFS_MB_2R medulloblastoma cells, stronger effect = higher value;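 further: cells exposed to compound for four days before readout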
# [20] = growth inhibition, MDA-MB-436, cell-based, BGB or cisplatin combos, synergistic combos for chromothripsis tumors (AID 1671458; call rule not given here;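 further: cells exposed for 96 hours; 0% = vehicle DMSO and 100% = killing by high DMSO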); conditions: MDA-MB-436 breast carcinoma growth inhibition, drug combinations, stronger effect = higher value
# [21] = UWB1.289_BRCA1 ovarian cancer growth, cell-based, BGB or cisplatin combinations (AID 1671459); conditions: UWB1.289 BRCA1 ovarian carcinoma, drug combinations, stronger effect = higher value
# [22] = drug combination toxicity in non-malignant astrocytes – cell-based, BGB or cisplatin IC20 combos, cytotoxicity control for chromothriptic childhood tumor combination screen (AID 1671460); conditions: Human astrocytes, viability inhibition, drug combinations, at 0.5 µM, stronger effect = higher value;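 further: cells exposed to compounds for 96 hours before viability readout; 0% = vehicle and 100% = killing control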
# [23] = measured here: combination with BGB IC40, at 0.05 µM
# [24] = measured here: combination with cisplatin, at 0.5 µM
# [25] = measured here: combination with cisplatin, at 5 µM
# Chain of 6-phosphogluconate dehydrogenase, decarboxylating (Homo sapiens) (P52209 whole entry, looked up): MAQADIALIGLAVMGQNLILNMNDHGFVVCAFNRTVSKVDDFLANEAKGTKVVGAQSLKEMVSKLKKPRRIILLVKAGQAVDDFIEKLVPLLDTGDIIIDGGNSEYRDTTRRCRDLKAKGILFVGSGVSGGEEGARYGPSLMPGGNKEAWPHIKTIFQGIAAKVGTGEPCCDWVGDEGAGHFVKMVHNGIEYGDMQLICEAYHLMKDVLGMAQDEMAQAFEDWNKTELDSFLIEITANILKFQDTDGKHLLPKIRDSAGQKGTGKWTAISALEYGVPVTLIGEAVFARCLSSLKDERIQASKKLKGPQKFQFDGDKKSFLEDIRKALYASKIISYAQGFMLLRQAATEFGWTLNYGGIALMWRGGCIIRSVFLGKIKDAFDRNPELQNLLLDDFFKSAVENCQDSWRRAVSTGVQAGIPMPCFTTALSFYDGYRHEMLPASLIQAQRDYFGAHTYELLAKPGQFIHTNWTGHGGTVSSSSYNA
# Chain of NAD(+) hydrolase SARM1 (Homo sapiens) (Q6SZW1 whole entry, looked up, the tested form may be a part): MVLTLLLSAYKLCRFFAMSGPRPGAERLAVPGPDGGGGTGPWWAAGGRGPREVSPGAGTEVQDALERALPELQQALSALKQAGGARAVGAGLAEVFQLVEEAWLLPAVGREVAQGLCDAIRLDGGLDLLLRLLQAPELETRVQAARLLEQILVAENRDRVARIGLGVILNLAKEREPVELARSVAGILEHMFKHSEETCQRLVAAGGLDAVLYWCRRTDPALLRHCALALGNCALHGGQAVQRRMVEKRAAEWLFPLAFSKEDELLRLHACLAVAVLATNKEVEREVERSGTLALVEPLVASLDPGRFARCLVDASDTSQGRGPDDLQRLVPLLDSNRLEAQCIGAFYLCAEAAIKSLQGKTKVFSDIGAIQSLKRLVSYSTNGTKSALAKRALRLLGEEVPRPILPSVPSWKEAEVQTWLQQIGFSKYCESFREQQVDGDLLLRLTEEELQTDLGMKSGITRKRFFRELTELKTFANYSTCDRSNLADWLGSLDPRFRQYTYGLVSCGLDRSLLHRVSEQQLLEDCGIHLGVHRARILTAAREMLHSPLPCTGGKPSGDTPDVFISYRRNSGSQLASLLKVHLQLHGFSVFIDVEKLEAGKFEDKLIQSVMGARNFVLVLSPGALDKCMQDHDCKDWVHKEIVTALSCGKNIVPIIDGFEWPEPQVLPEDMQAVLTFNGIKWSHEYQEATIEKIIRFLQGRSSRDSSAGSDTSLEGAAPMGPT
# Chain of Mitogen-activated protein kinase 7 (Homo sapiens) (Q13164 whole entry, looked up, the tested form may be a part): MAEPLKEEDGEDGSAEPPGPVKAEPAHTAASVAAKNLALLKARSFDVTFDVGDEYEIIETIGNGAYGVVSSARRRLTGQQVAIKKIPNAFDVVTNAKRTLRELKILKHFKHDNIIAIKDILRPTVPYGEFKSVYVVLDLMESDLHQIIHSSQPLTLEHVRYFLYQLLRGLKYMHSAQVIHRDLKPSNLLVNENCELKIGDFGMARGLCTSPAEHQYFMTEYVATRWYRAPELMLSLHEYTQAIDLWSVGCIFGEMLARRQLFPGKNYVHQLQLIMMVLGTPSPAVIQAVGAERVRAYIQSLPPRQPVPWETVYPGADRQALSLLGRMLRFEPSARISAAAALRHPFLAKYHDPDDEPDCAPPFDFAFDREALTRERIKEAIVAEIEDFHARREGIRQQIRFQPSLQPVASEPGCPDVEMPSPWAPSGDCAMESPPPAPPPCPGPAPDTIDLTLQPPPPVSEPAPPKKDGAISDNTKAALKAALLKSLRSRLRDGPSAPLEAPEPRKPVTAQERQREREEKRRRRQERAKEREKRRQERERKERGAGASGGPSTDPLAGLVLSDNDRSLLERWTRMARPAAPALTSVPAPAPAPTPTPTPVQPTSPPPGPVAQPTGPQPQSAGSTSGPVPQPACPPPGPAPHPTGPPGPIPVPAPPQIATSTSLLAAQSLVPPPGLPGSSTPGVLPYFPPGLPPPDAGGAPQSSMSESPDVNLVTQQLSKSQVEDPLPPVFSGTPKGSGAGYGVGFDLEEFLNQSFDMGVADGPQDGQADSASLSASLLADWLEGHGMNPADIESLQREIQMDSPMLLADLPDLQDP
structure (smiles),measurement,setting,value
CC1(C)[C@@H](O[C@H]2O[C@H](C(=O)O)[C@@H](O)[C@H](O)[C@H]2O[C@@H]2O[C@H](C(=O)O)[C@@H](O)[C@H](O)[C@H]2O)CC[C@]2(C)[C@H]3C(=O)C=C4[C@@H]5C[C@@](C)(C(=O)O)CC[C@]5(C)CC[C@@]4(C)[C@]3(C)CC[C@@H]12,inhibition,[1],11% (inactive)
same,outcome,[2],inactive
same,outcome,[3],inactive
same,outcome,[4],inactive
same,outcome,[5],inactive
COc1cc([C@@H]2c3cc4c(cc3[C@@H](O[C@@H]3O[C@@H]5CO[C@@H](c6cccs6)O[C@H]5[C@H](O)[C@H]3O)[C@H]3COC(=O)[C@H]23)OCO4)cc(OC)c1O,inhibition,[1],-2.92% (inactive)
same,AC50,[6],0.332 µM (active)
same,AC50,[3],13.2 µM (active)
same,AC50,[4],0.332 µM (active)
same,AC50,[7],5.9 µM (active)
same,AC50,[8],9.34 µM (active)
same,remaining NAD,[9],10 nM (inactive)
same,luciferase signal,[10],72 AU (inactive)
same,inhibition,"[11]; at 0.5 µM, stronger effect = higher value",-18.8% (inactive) and -25.9% (inactive)
same,inhibition,"[11]; measured here: combination with BGB IC20, at 0.005 µM",-25.8% and -10.9%
same,inhibition,"[11]; measured here: combination with BGB IC40, at 0.005 µM",-33.2% and -18.4%
same,inhibition,[11]; [23],-33.7% and -25%
same,inhibition,"[11]; measured here: combination with cisplatin, at 0.5 µM, stronger effect = higher value",-32.6% and -15.4%
same,inhibition,"[11]; measured here: combination with cisplatin, at 5 µM, stronger effect = higher value",28.9% and -5.22%
same,inhibition,"[12]; BGB combo, at 5 µM",78% and 92.3%
same,inhibition,[12]; at 0.5 µM,53.6% (inactive) and 64.1% (inactive)
same,inhibition,"[12]; cisplatin combo, at 5 µM",82.1% and 93.8%
same,inhibition,"[12]; measured here: with BGB IC20 combination, at 0.5 µM",46.9% and 59.7%
same,inhibition,"[12]; measured here: with cisplatin IC20 combination, at 0.5 µM",51% and 63.1%
same,inhibition,"[12]; single agent, at 5 µM",88% and 95.5%
same,inhibition,"[13]; BGB IC20 combo, at 0.005 µM",20.5% and 3.66%
same,inhibition,"[13]; BGB IC40 combo, at 0.005 µM",-28.7% and -5.88%
same,inhibition,"[13]; BGB IC40 combo, at 0.05 µM",-11.6% and -12.3%
same,inhibition,[13]; at 0.5 µM,-25.1% (inactive) and -14.4% (inactive)
same,inhibition,"[13]; cisplatin combo, at 0.05 µM",-14.7% and -16.3%
same,inhibition,"[13]; cisplatin combo, at 0.5 µM",-25.3% and 3.4%
same,inhibition,"[13]; cisplatin combo, at 5 µM",-14.6% and 1.51%
same,inhibition,"[13]; measured here: 5 uM single agent, at 5 µM",-8.36% and -4.68%
same,inhibition,[14]; at 0.5 µM,-4.7% (inactive) and -8.97% (inactive)
same,inhibition,[14]; [23],1.41% and -17.3%
same,inhibition,[14]; [24],10.9% and 4.47%
same,inhibition,[14]; [25],22.9% and 27.7%
same,inhibition,[15]; at 0.5 µM,63.9% (inactive) and 81.2% (active)
same,inhibition,"[15]; measured here: with BGB IC20, at 0.5 µM",57.1% and 81.5%
same,inhibition,"[15]; measured here: with BGB IC20, at 5 µM",98.1% and 98.9%
same,inhibition,"[15]; measured here: with cisplatin IC20, at 0.5 µM",63.4% and 77.7%
same,inhibition,"[15]; measured here: with cisplatin IC20, at 5 µM",99.6% and 99.8%
same,inhibition,"[15]; single agent, at 5 µM",99.4% and 99.7%
same,inhibition,[16]; at 0.5 µM,5.54% (inactive) and 23.7% (inactive)
same,inhibition,"[16]; measured here: combination with BGB at IC20, at 0.5 µM",22% and 28.7%
same,inhibition,"[16]; measured here: combination with cisplatin at IC20, at 0.5 µM",-12.5% and 10.8%
same,inhibition,[17]; at 0.5 µM,96.4% (active) and 98.5% (active)
same,inhibition,"[17]; measured here: combo with BGB at IC20, at 0.5 µM",94.6% and 97.5%
same,inhibition,"[17]; measured here: combo with cisplatin at IC20, at 0.5 µM",96.6% and 99.1%
same,inhibition,[18]; at 0.5 µM,18.6% (inactive) and 46.3% (inactive)
same,inhibition,"[18]; measured here: inhibition with BGB combination, at 0.05 µM",-23.8% and 2.23%
same,inhibition,"[18]; measured here: inhibition with cisplatin combination, at 0.05 µM",-2.66% and 12.3%
same,inhibition,[19]; at 0.5 µM,-16.4% (inactive) and -13.1% (inactive)
same,inhibition,[19]; [24],-12.1% and -0.448%
same,inhibition,[19]; [25],-6.88% and 18.4%
same,inhibition,[20]; at 0.5 µM,49.3% (inactive) and 53.1% (inactive)
same,inhibition,"[20]; measured here: BGB combination, at 0.5 µM",36% and 34.4%
same,inhibition,"[20]; measured here: BGB combination, at 5 µM",73.1% and 71.2%
same,inhibition,"[20]; measured here: cisplatin combination, at 0.5 µM",49.6% and 58.2%
same,inhibition,"[20]; measured here: cisplatin combination, at 5 µM",83.3% and 88.6%
same,inhibition,"[21]; BGB combination, concentration series, at 5 µM",94.5% and 109%
same,inhibition,[21]; at 0.5 µM,16.2% (inactive) and 36.5% (inactive)
same,inhibition,"[21]; cisplatin combination, concentration series, at 5 µM",117% and 124%
same,inhibition,[22],47.8% (inactive) and 52.6% (inactive)
same,inhibition,[22]; measured here: combo with BGB IC20,42.5% and 54.3%
